Data on 23 compounds can be found in PubChem BioAssay (NCATS).

Records with an inconclusive call do not appear. Entries that show only a call come without a potency. Active and inactive are the calls of the source. The call rests on the fitted dose curve.

One assay in a line: Primary qHTS for Vero E6 cytotoxicity: counterscreen for inhibitors of SARS-S pseudo-typed particle cell entry (AID 1479150). The settings on record: cell viability; series mostly up to 57.1 µM. For orientation: In qHTS, concentration-response curves come from the screen itself.
Consider `Clc1ccc(C(Cn2ccnc2)OCc2c(Cl)cccc2Cl)c(Cl)c1` (stereo not given), for which the Potency result is “inactive”. As for `COc1ccccc1OC(=O)Oc1ccccc1OC`, the Potency entry was “inactive”. The same measure, in the same setting: the value for `CC1(C)CCC(C)(C)c2cc(NC(=O)c3ccc(C(=O)O)cc3)ccc21` was “inactive”; that for `O=C1CC2(CCCC2)CC(=O)N1CCCCN1CCN(c2ncccn2)CC1` was “inactive”. Same read-out and setting: then `CN1CCN(c2cc3c(cc2F)c(=O)c(C(=O)O)cn3-c2ccc(F)cc2)CC1`, with “inactive”. For `Nc1c(NC/C=C\COc2cc(CN3CCCCC3)ccn2)c(=O)c1=O`, the Potency entry is “inactive”. Still for that read-out and setting: then `O=S(=O)(c1cccc2cnccc12)N1CCCNCC1`, with “inactive”; and `COc1ccc2c(c1)C(=O)N(CCc1ccc(S(=O)(=O)NC(=O)NC3CCCCC3)cc1)C(=O)C2(C)C`, with “inactive”.

Take `O=C(c1ccc(F)cc1)C1CCN(CCn2c(=O)[nH]c3ccccc3c2=O)CC1`: the Potency result was “inactive”. For `CC(=O)[C@@]1(O)CC[C@H]2[C@@H]3C[C@H](C)C4=CC(=O)CC[C@]4(C)[C@H]3CC[C@@]21C`, the Potency result was “inactive”. Same read-out and setting: then `N#C/C(=C1/SC[C@@H](c2ccc(Cl)cc2Cl)S1)n1ccnc1`, with “inactive”. The same measure, in the same setting: then `CN(C)CCOC(c1ccccc1)c1ccc(Br)cc1` (stereo not given), with “inactive”.

Consider `CCOc1ccc(C(=O)OCCN(CC)CC)cc1`, for which the Potency entry is “inactive”. For the compound `CN1CCC(OC(c2ccccc2)c2ccccc2)CC1`, the Potency entry was “inactive”. On to `CN1CCC(=C2c3ccccc3CCc3sccc32)CC1`, for which the Potency result was “inactive”. For `O[C@@H](COc1cccc2ncccc12)CN1CCN(C2c3ccccc3[C@@H]3[C@H](c4ccccc42)C3(F)F)CC1` (stereo not given in full), the Potency result was “inactive”.

Consider `CCOC(=O)OC(C)OC1=C(C(=O)Nc2ccccn2)N(C)S(=O)(=O)c2ccccc21` (stereo not given), for which the Potency result is “inactive”. On the same count and under the same terms, then `CCCCCOc1ccccc1/C(=C\SC)n1ccnc1`, with “inactive”. On the same count and under the same terms, then `COc1ccccc1N1CCN(CC(O)COc2cccc3ccccc23)CC1` (stereo not given), with “inactive”. Same read-out and setting: the value for `CC/C(=C(/CC)c1ccc(O)cc1)c1ccc(O)cc1` was “inactive”; that for `CN(C)CCCOC1(Cc2ccccc2)CCCCCC1` was “inactive”; that for `CN(C)CCCOc1nn(Cc2ccccc2)c2ccccc12` was “inactive”.

The nature of another assay: Confirmatory qHTS for VERO E6 Cytotoxicity Assay: Counterscreen for SARS-CoV-2 CPE Assay (AID 1508605). Further: nearly all actives have a fitted effect of over 60% in size. Particulars: cell viability luminescence; series mostly up to 20 µM.
In the case of `CN(C)[C@@H](CCOc1cccc2ccccc12)c1ccccc1`, the Potency entry was “inactive”. On the same count and under the same terms, then `CN(C)CCOC(c1ccccc1)c1ccc(Br)cc1` (stereo not given), with “inactive”; and `CN1CCC(=C2c3ccccc3CCc3sccc32)CC1`, with “inactive”.
